Laboratory results published in PubChem BioAssay (NCATS).
For part of these data: Potency and affinity values are given separately. The source made the active and inactive calls. No rule for the calls is given here.

Assay: qHTS profiling of the MIPE4 collection as inhibitors of Plasmodium falciparum (3D7) proliferation (AID 743344);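 also: scaled between DMSO vehicle wells and 0.29 µM artemisinin as full inhibition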
Conditions: P. falciparum 3D7 in erythrocytes, SYBR Green DNA fluorescence, 72 h; at 28.5 µM unless noted
Outline: (§1)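 Parasite DNA was quantified by SYBR Green I fluorescence (ex 485, em 535 nm) after overnight lysis in saponin/Triton buffer at room temperature. Cultures at 0.3% parasitemia and 2.5% hematocrit were first exposed to compound for 72 h at 37 C; signals were normalised to artemisinin (0.29 uM) and vehicle wells.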
For efficacy in this document: 0% is about no effect.

Row | SMILES | parasite growth, % of DMSO control [%]
1 | CC[N+](CC)(CC)CCOc1cccc(OCC[N+](CC)(CC)CC)c1OCC[N+](CC)(CC)CC | 86
2 | O=c1[nH]cnc2[nH]ncc12 | 105
3 | CC(C)c1cccc(C(C)C)c1O | 89.1

Assay: qHTS profiling of the MIPE4 collection as inhibitors of Plasmodium falciparum (DD2) proliferation (Rep 2) (AID 743346)
Conditions: P. falciparum Dd2 in erythrocytes, SYBR Green DNA, 72 h; at 28.5 µM unless noted
Outline: as §1

Row | SMILES | parasite growth, % of control (lower = inhibition) [%]
4 | CC[N+](CC)(CC)CCOc1cccc(OCC[N+](CC)(CC)CC)c1OCC[N+](CC)(CC)CC | 133
5 | O=c1[nH]cnc2[nH]ncc12 | 153
6 | CC(C)c1cccc(C(C)C)c1O | 85.1

Assay: qHTS profiling of the MIPE4 collection as inhibitors of Plasmodium falciparum (HB3) proliferation (AID 743347);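 also: plate controls were DMSO vehicle wells for no effect and artemisinin wells for full effect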
Conditions: P. falciparum HB3 in erythrocytes, SYBR Green DNA, 72 h; at 28.5 µM unless noted
Outline: as §1

Row | SMILES | growth, % of control [%]
7 | CC[N+](CC)(CC)CCOc1cccc(OCC[N+](CC)(CC)CC)c1OCC[N+](CC)(CC)CC | 111
8 | O=c1[nH]cnc2[nH]ncc12 | 93.3
9 | CC(C)c1cccc(C(C)C)c1O | 103

Assay: not given
Conditions: Ebola virus entry assay, green fluorescence channel

Row | SMILES | efficacy
10 | OC[C@@H](O)[C@@H](O[C@@H]1O[C@H](CO)[C@H](O)[C@H](O)[C@H]1O)[C@H](O)[C@@H](O)CO | -17.2% (inactive)
11 | C[C@]12C=CC(=O)C=C1[C@@H](F)C[C@@H]1[C@@H]2[C@@H](O)C[C@@]2(C)[C@H]1CC[C@]2(O)C(=O)CO | 13.6% (inactive)
12 | COC(=O)c1ccc(O)cc1 | 13.3% (inactive)
13 | CC(O)C(=O)O (stereo not drawn) | 12.5% (inactive)
14 | C[C@]12CC[C@H]3[C@@H](CCC4=CC(=O)CC[C@@H]43)[C@@H]1CC[C@@H]2OC(=O)CCc1ccco1 | -14.7% (inactive)
15 | CC[N+](CC)(CC)CCOc1cccc(OCC[N+](CC)(CC)CC)c1OCC[N+](CC)(CC)CC | 15.9% (inactive)
16 | COc1c2occc2cc2ccc(=O)oc12 | -15% (inactive)
17 | COc1ccc2c3c1O[C@H]1[C@H](O)CC[C@H]4[C@@H](C2)N(C)CC[C@@]341 | -11.3% (inactive)
18 | COc1ccc(NS(=O)(=O)c2ccc(N)cc2)nn1 | 8.59% (inactive)
19 | Cc1cc(NS(=O)(=O)c2ccc(N)cc2)no1 | 21.6% (inactive)
20 | CN(C)[C@@H]1C(=O)C(C(N)=O)=C(O)[C@@]2(O)C(=O)C3=C(O)c4c(O)cccc4C[C@H]3C[C@@H]12 | 167% (inactive)
21 | CC1(C)C(C=C(Cl)Cl)C1C(=O)OC(C#N)c1cccc(Oc2ccccc2)c1 (stereo not drawn) | -14.1% (inactive)
22 | CC(C)C(=O)Nc1cccc(C(F)(F)F)c1 | 16.7% (inactive)
23 | COc1ccc2c(c1)c(CC(=O)OC/C=C(\C)CC/C=C(\C)CCC=C(C)C)c(C)n2C(=O)c1ccc(Cl)cc1 | 62.6% (inactive)
24 | COc1ccc2nc(SCc3ncc(C)c(OC)c3C)[nH]c2c1 | -11.5% (inactive)
25 | C#C[C@]1(O)CC[C@H]2[C@@H]3CCc4cc(OC5CCCC5)ccc4[C@H]3CC[C@@]21C | 57.3% (inactive)
26 | O=C(CCCN1CCC2(CC1)C(=O)NCN2c1ccccc1)c1ccc(F)cc1 | -27.3% (inactive)
27 | Cc1onc(-c2c(Cl)cccc2Cl)c1C(=O)Cl | -15.7% (inactive)
28 | O=c1[nH]cnc2[nH]ncc12 | -34% (inactive)
29 | Cc1cc(O)c2ccccc2c1O | 13.4% (inactive)

Row | SMILES | efficacy
30 | COc1cc(CCN)cc(OC)c1OC | 10.5% (inactive)
31 | O=C(Nc1ccc(Br)cc1)c1cc(Br)cc(Br)c1O | -20.2% (inactive)
32 | CC(C)c1cccc(C(C)C)c1O | -18.5% (inactive)
33 | COP(=S)(OC)Oc1cc(Cl)c(Cl)cc1Cl | -14% (inactive)
34 | COc1cccc([C@@]2(O)CCCC[C@@H]2CN(C)C)c1 | -12.5% (inactive)
35 | O=C(O)Cc1ccc(-c2ccccc2)cc1 | 14.2% (inactive)
36 | COc1ccccc1N1CCN(CCCCNC(=O)c2ccc(-c3ccc(C(C)=O)cc3)cc2)CC1 | 25.2% (inactive)
37 | CCCC(=O)OCOC(=O)C1=C(C)NC(C)=C(C(=O)OC)C1c1cccc(Cl)c1Cl (stereo not drawn) | 17.3% (inactive)
38 | CCOP(=S)(OCC)Oc1ccc2c(C)c(Cl)c(=O)oc2c1 | 16.9% (inactive)
39 | C[C@]12CCC(=O)C=C1CC[C@@H]1[C@@H]2CC[C@@]2(C)[C@H]1CC[C@]2(C)O | -23% (inactive)
40 | CCOC(=O)c1ccc(O)cc1 | -24.8% (inactive)
41 | NS(=O)(=O)c1cc(-c2nn[nH]n2)c(NCc2cccs2)cc1Cl | -20.9% (inactive)
42 | CCCCCCCCCC(=O)O[C@H]1CC[C@H]2[C@@H]3CCC4=CC(=O)CC[C@@H]4[C@H]3CC[C@]12C | 27.8% (inactive)
43 | O=C(O)Cc1cccc(-c2cc(CCCCCCc3ccc(O[C@H]4O[C@H](CO)[C@@H](O)[C@H](O)[C@@H]4O)c(-c4cccc(CC(=O)O)c4)c3)ccc2O[C@H]2O[C@H](CO)[C@@H](O)[C@H](O)[C@@H]2O)c1 | -7.69% (inactive)
44 | c1ccc(CN2CCNCC2)cc1 | -15.2% (inactive)
45 | Cc1oc(=O)oc1COC(=O)[C@@H]1N2C(=O)[C@@H](NC(=O)[C@H](N)c3ccccc3)[C@H]2SC1(C)C | -26.8% (inactive)
46 | CN(C)C(=O)COC(=O)Cc1ccc(OC(=O)c2ccc(N=C(N)N)cc2)cc1 | -14.4% (inactive)
47 | CC(C)(Oc1ccc(C2CC2(Cl)Cl)cc1)C(=O)O (stereo not drawn) | 16.1% (inactive)
48 | Cc1ccc2ccc(Cl)cc2n1 | 18.4% (inactive)
